{"source": "PubChem BioAssay (Tox21)", "note": "Records with an inconclusive call do not appear. Entries that show only a call come without a potency. Activity calls are given as the source filed them. Calls come from the whole dose curve. Potency is the fitted concentration of half-maximal effect."}
{"molecular_target": "Progesterone receptor (Homo sapiens) (UniProt P06401)", "sequence (P06401 whole entry, looked up)": "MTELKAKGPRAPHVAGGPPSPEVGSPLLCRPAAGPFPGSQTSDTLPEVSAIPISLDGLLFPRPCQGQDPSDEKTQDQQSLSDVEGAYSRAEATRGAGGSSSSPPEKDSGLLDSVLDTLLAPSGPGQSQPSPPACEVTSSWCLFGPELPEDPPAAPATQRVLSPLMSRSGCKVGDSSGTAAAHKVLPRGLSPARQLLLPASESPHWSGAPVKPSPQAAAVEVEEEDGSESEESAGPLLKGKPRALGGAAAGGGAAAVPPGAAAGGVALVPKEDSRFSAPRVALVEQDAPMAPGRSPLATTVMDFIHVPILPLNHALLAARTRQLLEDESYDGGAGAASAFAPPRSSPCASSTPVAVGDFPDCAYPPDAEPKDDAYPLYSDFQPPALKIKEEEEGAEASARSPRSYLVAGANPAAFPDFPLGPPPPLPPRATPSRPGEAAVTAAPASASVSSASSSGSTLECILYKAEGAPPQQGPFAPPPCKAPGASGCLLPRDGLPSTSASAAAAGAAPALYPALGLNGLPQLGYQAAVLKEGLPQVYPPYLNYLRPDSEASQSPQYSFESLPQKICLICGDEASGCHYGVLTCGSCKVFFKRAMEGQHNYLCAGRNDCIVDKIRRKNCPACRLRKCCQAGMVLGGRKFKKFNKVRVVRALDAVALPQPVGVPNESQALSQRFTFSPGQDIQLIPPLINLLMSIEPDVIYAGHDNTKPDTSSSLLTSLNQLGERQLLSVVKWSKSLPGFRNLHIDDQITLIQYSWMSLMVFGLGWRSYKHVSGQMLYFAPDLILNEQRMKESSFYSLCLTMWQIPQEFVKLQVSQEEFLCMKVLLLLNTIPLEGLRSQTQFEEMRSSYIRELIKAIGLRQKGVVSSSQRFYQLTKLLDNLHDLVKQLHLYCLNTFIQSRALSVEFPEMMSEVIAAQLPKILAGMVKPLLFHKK", "assay": "qHTS assay to identify small molecule agonists of the progesterone receptor (PR) signaling pathway (AID 1346784); note: nearly all actives have a fitted effect of over 30% in size", "conditions": "PR-UAS-bla HEK293T, beta-lactamase FRET ratio, 16 h; series mostly up to 92.4 µM", "summary_of_the_method": "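Seed PR-UAS-bla HEK 293T cells (2% charcoal-stripped FBS), incubate 6 hr at 37C; add compounds in DMSO, 16 hr at 37C; add LiveBLAzer B/G substrate, 2 hr RT; read fluorescence intensity.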"}
{"smiles": "CC(=O)O[C@@H]1CC2C3CCc4cc(OC(=O)c5ccccc5)ccc4C3CCC2(C)[C@H]1OC(C)=O", "note": "(stereo not given in full)", "Potency": "inactive"}
{"smiles": "CN(C)CCC[C@@]1(c2ccc(F)cc2)OCc2cc(C#N)ccc21", "Potency": "inactive"}
{"smiles": "CCCCN1C(=O)c2ccccc2C1=O", "Potency": "inactive"}
{"smiles": "CCCCOCCCC", "Potency": "inactive"}
{"smiles": "COc1ccccc1N1CCN(CC(O)COc2cc(OC)c(OC)c(OC)c2)CC1", "note": "(stereo not given)", "Potency": "inactive"}
{"smiles": "COCc1nnc(-c2ccc[n+]([O-])c2)n1-c1c(Cl)c(Cl)cc2[nH]c(=O)c(=O)[nH]c12", "Potency": "inactive"}
{"smiles": "CC1(C)S[C@@H]2[C@H](NC(=O)Cc3ccccc3)C(=O)N2[C@H]1C(=O)O", "note": "(tested in a mixture with another compound)", "Potency": "inactive"}
{"smiles": "CC(C)(C)C(=O)CCc1ccc(Cl)cc1", "Potency": "inactive"}
{"smiles": "Cc1ccc(Br)cc1", "Potency": "inactive"}
{"smiles": "CC(O)C(CO)C(C)O", "note": "(stereo not given)", "Potency": "inactive"}
{"smiles": "O=C(CCBr)N1CCN(C(=O)CCBr)CC1", "Potency": "inactive"}
{"smiles": "CCNC(=O)C(C)OC(=O)Nc1ccccc1", "note": "(stereo not given)", "Potency": "inactive"}
{"smiles": "CC(=O)c1ccc2ccc3ccccc3c2c1", "Potency": "inactive"}
{"smiles": "CN(C)CCc1c[nH]c2ccc(C[C@H]3COC(=O)N3)cc12", "Potency": "inactive"}
{"smiles": "COC(=O)c1ccc(C(=O)O)cc1", "Potency": "inactive"}
{"smiles": "CCCCCCCCCCCCCCBr", "Potency": "inactive"}
{"smiles": "CC(C)C[P+](C)(CC(C)C)CC(C)C", "Potency": "inactive"}
{"smiles": "O=C(O)/C=C(\\CC(=O)O)C(=O)O", "Potency": "inactive"}
{"smiles": "Cc1ccc(OC(=O)CC(C)C)cc1", "Potency": "inactive"}
{"smiles": "CC(CC(=O)Cl)CC(C)(C)C", "note": "(stereo not given)", "Potency": "12.3 µM (active)"}
